The whole screen tested about 39,000 compounds, of which about 220 (0.56%) showed activity. Shown is part of a subset that was picked to be rich in actives.
These molecules were tested on Escherichia coli K-12 BW25113 (assay: relative growth (OD600 normalised to plate interquartile mean) (fraction); higher = less growth inhibition, active = 0.2 or less). Settings: 50 µM; LB; incubation time: overnight (16-24 h).
For C[C@H](CO)N1C[C@H](C)[C@H](CN(C)C(=O)c2cccc(F)c2)Oc2cc(-c3cccnc3)ccc2S1(=O)=O, the relative growth was 1.03 (inactive).
In the case of C[C@H](CO)N1C[C@H](C)[C@H](CN(C)S(=O)(=O)c2cccs2)Oc2ncc(-c3cccc(F)c3)cc2C1=O, the relative growth is reported as 0.97 (inactive).
With C[C@H]1CN([C@@H](C)CO)C(=O)c2cc(C#CC3(O)CCCC3)cnc2O[C@H]1CN(C)C(=O)CN(C)C the relative growth was 0.988 (inactive).
For CCCC#Cc1ccc2c(c1)O[C@@H](CN(C)C(=O)c1cnccn1)[C@@H](C)CN([C@H](C)CO)S2(=O)=O, the relative growth was 0.971 (inactive).
With CN[C@@H]1[C@H](O[C@H]2[C@H](O[C@H]3[C@H](O)[C@@H](O)[C@H](NC(=N)N)[C@@H](O)[C@@H]3NC(=N)N)O[C@@H](C)[C@]2(O)C=O)O[C@@H](CO)[C@H](O)[C@H]1O the relative growth was 0.888 (inactive).
With Nc1ncn(C2OC(CO)C(O)C2O)c(=O)n1 (stereo not given) the relative growth was 0.05 (active).
For CC1=C(C(=O)O)N2C(=O)[C@@H](NC(=O)[C@@H](N)c3ccc(O)cc3)[C@H]2SC1, the relative growth was 0.999 (inactive).
With CC[N+](C)(CC)Cc1ccccc1 the relative growth was 0.993 (inactive).
C[C@@H]1CN([C@H](C)CO)C(=O)c2cc(NS(=O)(=O)c3cccs3)ccc2O[C@H]1CN(C)Cc1ccc(Cl)c(Cl)c1 was tested, and the relative growth was 0.994 (inactive).
For C=CC(=O)NCCc1ccncc1, the relative growth was 1.05 (inactive).
With C[C@H]1CN([C@@H](C)CO)C(=O)Cc2cc(NC(=O)NC3CCCCC3)ccc2O[C@H]1CN(C)Cc1ccc(Oc2ccccc2)cc1 the relative growth was 1.03 (inactive).
For CN1CCN(CC(=O)N2c3ccccc3C(=O)Nc3cccnc32)CC1.Cl.Cl, the relative growth was 1.08 (inactive).
With COC1=C(OC)C(=O)C(CCCCCCCCCC[P+](c2ccccc2)(c2ccccc2)c2ccccc2)=C(C)C1=O the relative growth was 0.0727 (active).
C[C@@H]1CN([C@@H](C)CO)C(=O)c2cc(NS(=O)(=O)c3cn(C)cn3)ccc2O[C@H]1CN(C)S(C)(=O)=O was tested, and the relative growth was 1.02 (inactive).
O=C(C[C@@H]1CC[C@@H](NS(=O)(=O)c2ccc(F)cc2)[C@@H](CO)O1)N1CCC(Cc2ccccc2)CC1 was tested, and the relative growth was 0.987 (inactive).
For C[C@H]1CN([C@@H](C)CO)S(=O)(=O)c2ccc(C3=CCCC3)cc2O[C@@H]1CN(C)S(=O)(=O)c1ccc(F)cc1, the relative growth was 1.02 (inactive).
For CCCCCCCCCCCCC[N+](C)(C)Cc1ccccc1, the relative growth was 0.0319 (active).
COC(=O)C[C@@H]1CC[C@@H]2[C@@H](COc3ccc(NS(=O)(=O)c4ccccc4Cl)cc3C(=O)N2C)O1 was tested, and the relative growth was 1.03 (inactive).
In the case of C[C@@H]1CCCCO[C@H](CN(C)C(=O)NC2CCCCC2)[C@@H](C)CN([C@H](C)CO)C(=O)c2cc(NS(=O)(=O)c3ccccc3)ccc2O1, the relative growth is reported as 0.983 (inactive).
In the case of COC1(NC(=O)C2SC(=C(C(N)=O)C(=O)O)S2)C(=O)N2C(C(=O)O)=C(CSc3nnnn3C)CSC21 (stereo not given), the relative growth is reported as 0.0448 (active).
With O=C(O)[C@H]1O[C@@H](Oc2c(-c3ccc(O)cc3)oc3cc(O)cc(O)c3c2=O)[C@H](O)[C@@H](O)[C@@H]1O the relative growth was 1.01 (inactive).
In the case of COc1ccc(C2=C(N)C(=O)NC2=O)cc1OC, the relative growth is reported as 0.93 (inactive).
CON=C(C(=O)N[C@@H]1C(=O)N2C(C(=O)O)=C(CSc3nc(=O)c(O)nn3C)CS[C@H]12)c1csc(N)n1 was tested, and the relative growth was 0.0335 (active).
C[C@H](CO)N1C[C@H](C)[C@@H](CN(C)Cc2cccc(F)c2)Oc2cc(C#CC3CC3)ccc2S1(=O)=O was tested, and the relative growth was 1.04 (inactive).
In the case of C[C@H]1CCCCO[C@@H](CN(C)C(=O)NC2CCCCC2)[C@@H](C)CN([C@@H](C)CO)C(=O)c2cc(NC(=O)c3ccccc3)ccc2O1, the relative growth is reported as 1.03 (inactive).
In the case of COc1cccc(S(=O)(=O)Nc2ccc3c(c2)[C@@H]2C[C@@H](CC(=O)N4CCCCC4)O[C@@H](CO)[C@@H]2O3)c1, the relative growth is reported as 0.993 (inactive).
C[C@H](CO)N1C[C@H](C)[C@H](CN(C)C(=O)Nc2ccc(N3CCN(C)CC3)cc2)OCc2cnnn2CCCC1=O was tested, and the relative growth was 0.983 (inactive).
In the case of COc1ccccc1C#Cc1cnc2c(c1)C(=O)N([C@@H](C)CO)C[C@@H](C)[C@@H](CN(C)C(=O)c1ccc3c(c1)OCO3)O2, the relative growth is reported as 1.03 (inactive).
In the case of C[C@@H]1CN([C@H](C)CO)C(=O)Cc2cc(NC(=O)Nc3ccc(F)cc3)ccc2O[C@@H]1CN(C)S(C)(=O)=O, the relative growth is reported as 0.979 (inactive).
NC(=O)c1cc(S(N)(=O)=O)ccc1Cl was tested, and the relative growth was 0.993 (inactive).
In the case of C[C@H](CO)N1C[C@H](C)[C@@H](CN(C)Cc2ccc(Oc3ccccc3)cc2)Oc2ccc(NC(=O)C3CC3)cc2C1=O, the relative growth is reported as 0.915 (inactive).
With C[C@@H]1CN([C@H](C)CO)C(=O)Cc2cc(NC(=O)Cc3cn(C)c4ccccc34)ccc2O[C@H]1CN(C)CC1CCCCC1 the relative growth was 1.02 (inactive).
In the case of CC(=O)N[C@H](C)c1cn(C)nc1C, the relative growth is reported as 1.03 (inactive).
CC(C)CNC(=O)C[C@H]1NCCNC1=O was tested, and the relative growth was 0.923 (inactive).
CN(C)CCOC(c1ccccc1)c1ccccc1.Cl was tested, and the relative growth was 1.12 (inactive).
With Cc1ccc(S(=O)(=O)N(C)C[C@@H]2Oc3c(NC(=O)c4ccncc4)cccc3C(=O)N([C@@H](C)CO)C[C@H]2C)cc1 the relative growth was 0.999 (inactive).
NC[C@H]1CC[C@H](C(=O)N2CCC(c3ccncc3)CC2)CC1 was tested, and the relative growth was 1.03 (inactive).
With O=C(O)c1ccc2c(c1)OCO2 the relative growth was 0.853 (inactive).
In the case of CO[C@@H]1CN(C)C(=O)c2ccc(NS(C)(=O)=O)cc2OC[C@H](C)N(S(C)(=O)=O)C[C@H]1C, the relative growth is reported as 0.991 (inactive).
For C[C@H](CO)N1C[C@H](C)[C@@H](CN(C)CC2CCCCC2)Oc2ccc(NC(=O)CCN3CCOCC3)cc2C1=O, the relative growth was 0.981 (inactive).
With C[C@H]1CN([C@@H](C)CO)C(=O)Cc2cc(NC(=O)Nc3ccc(C(F)(F)F)cc3)ccc2O[C@@H]1CN(C)C(=O)Nc1ccc(F)cc1 the relative growth was 1.01 (inactive).
In the case of C[C@@H]1CN([C@H](C)CO)C(=O)c2cc(NC(=O)NC3CCCCC3)ccc2O[C@@H](C)CCCCO[C@H]1CN(C)Cc1ccncc1, the relative growth is reported as 1.02 (inactive).
CCC(NC(C)C)C(O)c1ccc(O)c(O)c1.CS(=O)(=O)O (stereo not given) was tested, and the relative growth was 1.04 (inactive).
With CCNC(=O)[C@@H]1[C@@H](CO)[C@@H]2Cn3c(ccc(-c4cccc(C(=O)N(C)C)c4)c3=O)[C@H]1N2 the relative growth was 1.02 (inactive).
With NC(=O)c1cc[n+](CC2=C(C(=O)[O-])N3C(=O)C(NC(=O)Cc4cccs4)C3SC2)cc1 (stereo not given) the relative growth was 0.634 (inactive).
With Cn1cc(-c2[nH]c3cc(NC(=O)[C@H](N)C4CCCCC4)cc4c3c2C=NNC4=O)cn1 the relative growth was 0.161 (active).
With Cc1cn([C@H]2C[C@H](N=[N+]=[N-])[C@@H](CO)O2)c(=O)[nH]c1=O the relative growth was 0.048 (active).
In the case of C[C@H](CCC(=O)NCCS(=O)(=O)O)[C@H]1CC[C@H]2[C@@H]3[C@H](O)C[C@@H]4C[C@H](O)CC[C@]4(C)[C@H]3C[C@H](O)[C@]12C, the relative growth is reported as 1.01 (inactive).
In the case of COc1ccccc1-c1cnc2c(c1)C(=O)N([C@@H](C)CO)C[C@@H](C)[C@H](CN(C)C(=O)c1cccnc1)O2, the relative growth is reported as 1.02 (inactive).
In the case of Cc1noc(C)c1NC(=O)N(C)C[C@H]1Oc2ccc(NS(=O)(=O)c3c(C)noc3C)cc2CC(=O)N([C@@H](C)CO)C[C@@H]1C, the relative growth is reported as 0.985 (inactive).
O=C(NC(CO)C(O)c1ccc([N+](=O)[O-])cc1)C(Cl)Cl (stereo not given) was tested, and the relative growth was 0.0428 (active).
COC(=O)N/N=C/c1ccc([N+](=O)[O-])o1 was tested, and the relative growth was 0.0393 (active).
For CCCCCCCCCC(=O)N[C@@H](Cc1c[nH]c2ccccc12)C(=O)N[C@H](CC(N)=O)C(=O)N[C@@H](CC(=O)O)C(=O)N[C@@H]1C(=O)NCC(=O)N[C@@H](CCCN)C(=O)N[C@@H](CC(=O)O)C(=O)N[C@H](C)C(=O)N[C@@H](CC(=O)O)C(=O)NCC(=O)N[C@H](CO)C(=O)N[C@@H]([C@H](C)CC(=O)O)C(=O)N[C@@H](CC(=O)c2ccccc2N)C(=O)O[C@@H]1C, the relative growth was 0.952 (inactive).
O=c1[nH]cc(F)c(=O)[nH]1 was tested, and the relative growth was 0.196 (active).
For COCC#Cc1ccc2c(c1)O[C@H](CN(C)C(=O)C1CCCCC1)[C@H](C)CN([C@H](C)CO)S2(=O)=O, the relative growth was 0.988 (inactive).
Cl.O=C1CC2(CCCC2)CC(=O)N1CCCCN1CCN(c2ncccn2)CC1 was tested, and the relative growth was 0.0493 (active).
With Cc1ccc(S(=O)(=O)O)cc1.NC1CCN(c2nc3c(cc2F)c(=O)c(C(=O)O)cn3-c2ccc(F)cc2F)C1.O (stereo not given) the relative growth was 0.0925 (active).
In the case of C=CCOC(=O)[C@H]1[C@@H]2C(=O)O[C@@H](c3ccccc3)[C@@H](c3ccccc3)N2[C@@H](c2ccc(OCCOC(=O)NCCCCCC(=O)NO)cc2)[C@@]12C(=O)Nc1ccc(I)cc12, the relative growth is reported as 0.993 (inactive).
CCCC[P+](CCCC)(CCCC)Cc1ccc(NC(=O)[C@@H](Cc2ccc3ccccc3c2)N=C(NC2CCCCC2)NC2CCCCC2)cc1 was tested, and the relative growth was 0.0386 (active).
For C[C@@H]1CN([C@H](C)CO)C(=O)c2ccccc2-c2ccccc2CO[C@@H]1CN(C)C(=O)Nc1cccc(F)c1, the relative growth was 1.01 (inactive).
CN(C)c1cc(NC(=O)CNC(C)(C)C)c(O)c2c1C[C@H]1C[C@H]3[C@H](N(C)C)C(=O)[C@@H](C(N)=O)C(=O)[C@@]3(O)C(=O)[C@H]1C2=O was tested, and the relative growth was 1.01 (inactive).
With Cc1noc(C)c1NC(=O)N(C)C[C@H]1OCCCC[C@@H](C)Oc2ccc(NC(=O)C3CCCCC3)cc2C(=O)N([C@@H](C)CO)C[C@H]1C the relative growth was 0.976 (inactive).
With C[C@H]1CN([C@@H](C)CO)C(=O)c2cc(NS(=O)(=O)c3cn(C)cn3)ccc2O[C@H]1CN(C)Cc1ccc(C(=O)Nc2ccccc2N)cc1 the relative growth was 1.04 (inactive).
C[C@H](CO)N1C[C@H](C)[C@@H](CN(C)S(C)(=O)=O)OCc2cnnn2CCCC1=O was tested, and the relative growth was 1.07 (inactive).
CC1(C)SC2C(NC(=O)COc3ccccc3)C(=O)N2C1C(=O)[O-].[K+] (stereo not given) was tested, and the relative growth was 0.598 (inactive).
C[C@H](CO)N1C[C@H](C)[C@@H](CN(C)Cc2ccc3c(c2)OCO3)Oc2ccc(NC(=O)c3ccncc3)cc2CC1=O was tested, and the relative growth was 1.01 (inactive).
For C[C@@H]1CN([C@@H](C)CO)C(=O)c2cc(-c3cccc(C(=O)N(C)C)c3)cnc2O[C@H]1CN(C)S(=O)(=O)c1ccccc1, the relative growth was 1.01 (inactive).
In the case of CC(C)NC(=O)N(C)C[C@@H]1Oc2c(NS(=O)(=O)c3ccc(Cl)cc3)cccc2C(=O)N([C@@H](C)CO)C[C@@H]1C, the relative growth is reported as 1.09 (inactive).
For NC1(CC(=O)O)CCN(Cc2ccccc2)CC1, the relative growth was 0.999 (inactive).
For CN[C@H]1CC[C@@H](c2ccc(Cl)c(Cl)c2)c2ccccc21, the relative growth was 0.868 (inactive).
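Also: Wild-type cells incubated without shaking, value is the mean of two biological replicates.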
